# “And” between values parts separate entries of the source, which are not always exact repeats. Equal values may be shown once. Results filed as inconclusive are left out. The source made the active and inactive calls. The call rests on the fitted dose curve; in most records, active means well fitted cell-killing curve with a large enough effect; inconclusive means small, poorly fitted or top-dose-only effect; inactive means flat fitted curve, though single readings scatter.
# Test: Cellular viability qHTS for adrenocortical cancer (ACC) cell line SW-13 (AID 1963989); further: nearly all actives have a fitted effect of over 65% in size;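 on activity (max response): cells grown in serum-free medium with ITS supplement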
# Conditions: SW-13 ACC cells viability, CellTiter-Glo, 48 h; activity (max response): active compounds read low
# Method in brief: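 Here, serum-free SW-13 cultures were dosed up to 46 uM. Following 48 h, ATP-dependent luminescence (CellTiter-Glo) reported viable cells, and logistic modeling produced IC50 values.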
# On the % scale 0 is the no-effect control and ±100 the full control effect; potency means the concentration at half of the fitted maximal effect.
SMILES,activity (max response),Potency
Nc1nc2c(c(=O)[nH]1)N(C=O)[C@H](CNc1ccc(C(=O)N[C@@H](CCC(=O)O)C(=O)O)cc1)CN2,4.65% (inactive),
O=C(N[C@@H](c1ccccc1)[C@@H]1CCCCN1)c1cccc(C(F)(F)F)c1Cl,,28.2 µM (active)
O=C(Nc1ncc(-c2cc(C(F)F)nn2-c2c(Cl)cccc2Cl)s1)C1CC1,,0.316 µM (active)
CCCCCCCCCCCC(CC1OC(=O)C1CCCCCC)OC(=O)C(CC(C)C)NC=O (stereo not drawn),11.6% (inactive),
Cc1ccc(-n2[nH]c(C)c(N=Nc3cccc(-c4cccc(C(=O)O)c4)c3O)c2=O)cc1C,7.78% (inactive),
CC(C)C(=O)Nc1ccc([N+](=O)[O-])c(C(F)(F)F)c1,15.5% (inactive),
O=C(Nc1nccs1)C(c1cc(F)ccc1O)N1Cc2ccccc2C1=O (stereo not drawn),-2.19% (inactive),
O=C(/C=C\n1cnc(-c2cc(C(F)(F)F)cc(C(F)(F)F)c2)n1)NNc1ccccn1,,11.2 µM (active)
O=c1ncn2nc(Sc3ccc(F)cc3F)ccc2c1-c1c(Cl)cccc1Cl,-0.752% (inactive),
COc1ccccc1[C@H](c1cccc2ccccc12)[C@@](C)(C#N)C(=O)N1CCC(c2cccc(C(F)(F)F)c2)CC1,-5.9% (inactive),
O=C1c2c(O)ccc(O)c2C(=O)c2c(NCCNCCO)ccc(NCCNCCO)c21,,1.16 µM (active) and 2.51 µM (active)
CCc1c2c(nc3ccc(O)cc13)-c1cc3c(c(=O)n1C2)COC(=O)[C@]3(O)CC,,0.224 µM (active)
O=C(Nc1nc2cccc(-c3ccc(CN4CCS(=O)(=O)CC4)cc3)n2n1)C1CC1,,25.1 µM (active)
